From PubChem BioAssay AID651820 (National Center for Advancing Translational Sciences (NCATS), 2012)
In all, about 340,000 compounds went through this assay and about 12,000 (3.5%) were called active. Where a call stands in place of a potency, no number is given. Not shown: some 18% with an inconclusive outcome. Calls follow the shape of the dose curve; as a rule, active = well fitted inhibition curve with a large enough effect; inconclusive = small, poorly fitted or top-dose-only effect, or another doubt; inactive = no such curve, though single readings can be large or run the other way. The sample as a whole holds a higher share of actives than the screen did.

Test: qHTS Assay for Inhibitors of Hepatitis C Virus (HCV)
Conditions: Huh7.5.1 HCVcc-Cre infection, luciferase reporter, 44 h; series mostly up to 41.8 µM
Procedure, shortened: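 Cells (1,000/well) were plated 4 h before compound, then infected with HCVcc-Cre virus (~0.5 moi). After 44 h further culture, infection was read as luciferase luminescence following a 15 min substrate incubation at room temperature.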
Potency is read from the fitted curve at half-maximal effect.

Row | Structure (SMILES) | Potency | activity change, negative = inhibition
1 | CC1C(=O)Nc2ccc(S(=O)(=O)N3CCN(c4ccccc4F)CC3)cc2NC1=O (stereo not given) | inactive | –
2 | c1ccc(Cc2cc[n+](Cc3ccccc3)cc2)cc1 | inactive | –
3 | CC[C@]12c3[nH]c4cc(CCC(=O)N(C)C)ccc4c3CCN1C(=O)[C@@H](CC(=O)NCCCN(C)C)C[C@@H]2C(=O)N1CCN(C(=O)c2ccco2)CC1 | inactive | –
4 | Cc1noc(C)c1S(=O)(=O)N(C)C[C@H]1Oc2ccc(NC(=O)C3CCCCC3)cc2C(=O)N([C@H](C)CO)C[C@@H]1C | inactive | –
5 | O=C(CNC(=O)c1ccc(F)cc1)c1ccccc1 | inactive | –
6 | COc1ccc(-c2cc(C(=O)N/N=C/c3cccnc3)c3ccccc3n2)c(OC)c1 | inactive | –
7 | C[C@H](NC(=O)c1[nH]cnc1C(=O)Nc1nccs1)c1ccccc1 | inactive | –
8 | CCn1nc(NC(=O)c2ccco2)c2cc3ccc(C)cc3nc21 | 10 µM (active) | –
9 | COc1ccccc1NC(=O)COC(=O)COc1ccccc1F | inactive | –
10 | O=C(Cn1cnc2ccccc2c1=O)NNC(=O)c1ccccc1F | inactive | –
11 | C=CCn1c(=O)n(C)c2c(=O)n(C)c(=O)n(C)c21 | inactive | –
12 | COc1ccc(C(=O)NC2CCCc3c2cnn3-c2cccc(C)c2C)c(OC)n1 (stereo not given) | 2.24 µM (active) | –
13 | O=C(Nc1ccc(F)cc1)C(=O)c1cn(CC(=O)N2CCOCC2)c2ccccc12 | inactive | –
14 | C/C=C/c1ccc(OCCCCN2CCC(C)CC2)c(OC)c1 | 14.1 µM (active) | –
15 | COc1ccc(CCN(C(=O)COc2ccccc2)c2nc(-c3ccccc3)cs2)cc1OC | inactive | –
16 | Cc1cccn2c(=O)nc(SCC(=O)NCc3ccccc3Cl)nc12 | – | 2.77% [at 8.37 µM] (inactive)
17 | COc1ccc(-c2c(C)cc3oc(=O)cc(-c4ccccc4)c3c2C)cc1OC | 11.2 µM (active) | –
18 | COC(=O)c1ccc(C)c(NC(=O)Cn2c(C)csc2=O)c1 | inactive | –
19 | CCC(=O)NC(=S)Nc1ccc(NC(=O)c2ccco2)c(Cl)c1 | inactive | –
20 | Cc1ccc(Cl)cc1N1CCN(C(=O)c2cccc3c(=O)c(C)c(-c4ccccc4)oc23)CC1 | 10 µM (active) | –
21 | O=C(COc1ccccc1Cl)N1N=C(c2cccs2)CC1c1ccco1 (stereo not given) | inactive | –
22 | Cc1nn(-c2ccccc2)nc1C(=O)OCC(=O)N1CCCCC1C (stereo not given) | inactive | –

Row | Structure (SMILES) | Potency | activity change, negative = inhibition
23 | COC(=O)C1CCN(C(=O)NC2CC(=O)N(c3ccc4c(c3)OCCO4)C2)CC1 (stereo not given) | inactive | –
24 | C=CCC1(CC=C)CCCN1C(=O)c1cc(COc2ccc(-n3cncn3)cc2)on1 | 5.01 µM (active) | –
25 | COc1cccc(CCNC(=O)COc2cccc3c2OC(C)(C)C3)c1 | inactive | –
26 | Cc1ccc(-c2csc(NC(=O)Cc3cccs3)n2)cc1C | inactive | –
27 | O=C(CNC(=O)c1ccccc1Br)NNC(=O)c1cccs1 | inactive | –
28 | CN(C(=O)COC(=O)c1nc(Cl)ccc1Cl)C1CCS(=O)(=O)C1 (stereo not given) | inactive | –
29 | Cc1nn(CC(=O)N2CCCCC2)c(=O)c2nn(-c3ccccc3)c(C)c12 | inactive | –
30 | COc1ccc(N2CCN(S(=O)(=O)c3ccc4c(c3)NC(=O)C(C)C(=O)N4)CC2)cc1 (stereo not given) | inactive | –
31 | COc1ccc(Br)cc1/C=N/Nc1ccc(S(=O)(=O)Nc2ccccc2C(=O)O)cc1[N+](=O)[O-] | inactive | –
32 | CCOC(=O)CSc1nc2c(sc(=S)n2CCc2ccccc2)c(=O)n1Cc1ccco1 | 14.1 µM (active) | –
33 | COc1cc2[nH]c(O)c(C=O)c2cc1OC | inactive | –
34 | C=C(C)CNC(=O)c1ccc(OC2CCN(C(=O)COC)CC2)cc1 | inactive | –
35 | CCCc1nc2ccccc2c(C(=O)OCc2nnc(-c3cc(OC)c(OC)c(OC)c3)o2)c1CC | 2.82 µM (active) | –
36 | CC(=O)N1CCc2c(sc(NC(=O)CCS(=O)(=O)c3ccc(C)cc3)c2C(N)=O)C1 | inactive | –
37 | Cc1nnc(N/N=C/c2cccs2)[nH]c1=O | inactive | –
38 | Cc1ccccc1C(=O)N1CCN(c2ccc(NC(=O)c3cccs3)cc2)CC1 | 11.2 µM (active) | –
39 | CC(NC(=O)c1ccc(N2CCNCC2)c([N+](=O)[O-])c1)C12CC3CC(CC(C3)C1)C2 (stereo not given) | inactive | –
40 | C=CC[C@@H](CC(=O)N[C@@H](CO)Cc1ccccc1)C(=O)N[C@H](COC(=O)[C@H](CC=C)CC(=O)OC(C)(C)C)Cc1ccccc1 | inactive | –
41 | Cc1ccc(NC(=O)CN2CCc3ccccc3C2)cc1 | inactive | –
42 | CCc1cc2c(NC(Cc3ccccc3)C(=O)O)ncnc2s1 (stereo not given) | inactive | –
43 | CCN(Cc1ccccc1)S(=O)(=O)c1cc2c3c(c1)CCN3C(=O)CC2 | inactive | –
44 | COc1ccc(CC(=O)Nc2ccccc2NC(=O)c2ccco2)cc1OC | inactive | –

Row | Structure (SMILES) | Potency | activity change, negative = inhibition
45 | O=[N+]([O-])c1ccc(S(=O)(=O)Nc2cccc(-c3ccc(N4CCCC4)nn3)c2)cc1 | inactive | –
46 | CCOC(=O)[C@H]1[C@H]2COc3ccc(Br)cc3[C@@H]2N2C(=O)CN(C)C(=O)[C@@]12C | inactive | –
47 | CCCn1c(=NC(C)=O)c(C(=O)OCC)cc2c(=O)n3ccccc3nc21 | inactive | –
48 | CCCCn1c(SCC(=O)N2CCC(C(=O)OCC)CC2)nc2cc(S(N)(=O)=O)ccc21 | inactive | –
49 | Cc1cc2c(cc1C)NC1(C[C@H]3CCC(=O)N4CC[C@@H](C1)[C@@H]34)C(=NC(C)(C)CC(C)(C)C)N2 (stereo not given in full) | inactive | –
50 | COc1ccc(NC(=O)CN(C)C(=O)CC2CCCCC2)cc1 | inactive | –
51 | Cn1nnnc1SCC(=O)Nc1nc2ccccc2s1 | inactive | –
52 | COc1ccc(-c2cc(C(=O)N3CCN(c4ccc(F)cc4)CC3)no2)cc1 | 22.4 µM (active) | –
53 | Cc1nnc(N/N=C/c2ccccn2)[nH]c1=O | 3.55 µM (active) | –
54 | O=C(CN1C(=O)NC2(CCOc3ccccc32)C1=O)Nc1cccc([N+](=O)[O-])c1 (stereo not given) | inactive | –
55 | Cc1ccc(C2=CSC3=NS(=O)(=O)CCN23)cc1C | inactive | –
56 | O=C(CN1CCN(c2ccccn2)CC1)Nc1ccc(Br)cc1 | inactive | –
57 | CCc1cc2c(SCC(=O)Nc3ncc(Cl)c(C)c3Cl)ncnc2s1 | inactive | –
58 | O=C(c1cc(-c2ccc(Cl)cc2)on1)N1CCN(c2ccccc2)CC1 | inactive | –
59 | COc1ccc(S(=O)(=O)N2CCCCC2)cc1NC(=O)C1CC(=O)N(c2ccc3c(c2)OCCO3)C1 (stereo not given) | inactive | –
60 | COc1ccc(NC(=O)C2=CC(c3ccc(OC)c(OC)c3)=NS(=O)(=O)N2C)cc1 | 8.91 µM (active) | –
61 | COc1cccc(C(=O)N2CCC(n3nccc3NC(=O)C3CCOC3)CC2)c1 (stereo not given) | inactive | –
62 | O=[N+]([O-])c1cccc(C=NN=Cc2ccccc2O)c1 | inactive | –
63 | CCN(CC)S(=O)(=O)c1ccc(N(C)CCc2ccc(OC)c(OC)c2)nc1 | inactive | –
64 | COc1ccc(-c2n[nH]c(C)c2-c2ccc(OC)c(OC)c2)c(O)c1 | 11.2 µM (active) | –
65 | NC(=O)c1ncn([C@@H]2O[C@H](CN=C3NS(=O)(=O)c4ccccc43)[C@@H](O)[C@H]2O)n1 | inactive | –
